# Measurements from PubChem BioAssay (NCI).
# This is part of a sample that, as a whole, favours compounds with a hit. Of some 83,000 tested, about 20% had one in any assay.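 48-hour exposure, single concentration, 96-well plates; percent growth endpoint where 0 means no net growth. Active: below 10.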 A number with no mark means an inactive call. The source made the active and inactive calls.
# Test system: HS 578T breast
# Assay: NCI-60 one-dose screen, 48 h (100 = growth as untreated, 0 = no growth, -100 = all killed)
# Details: 10 µM unless noted
# Procedure: Growth inhibition of the HS 578T human tumor cell line is measured as a screen for anti-cancer activity. Cells are grown in 96 well plates and exposed to the test compound for 48 hours. Compounds are tested at a single concentration, which is 10^-5 M for most compounds. The reported endpoint is percent growth (GI% or GIPRCNT), where numbers from 0 - 100% represent growth inhibition, and numbers from -100% - 0 represent cell death. For example, a value of 40 represents 60% growth inhibition. A value of 0 means no net growth occurred over the course of the experiment. A value of -40 indicates 40% of cells at the beginning of the experiment died by the end of the experiment. A value of -100 means all cells are dead at the end of the experiment.
# NCI-60 Human Tumor Cell Lines Screen was performed using the standard one-dose NCI protocol, which is described in more detail at https://dtp.cancer.gov/discovery_development/nci-60/default.htm.
# Compounds with GIPRCNT values below 10 were considered active. Activity score was based on GIPRCNT using the following formula: […]
# Score is 0 for GIPRCNT values of 100 or above, 50 for GIPRCNT values of 0, and 100 for GIPRCNT values of -100.
row,SMILES,growth
1,COc1cc(/C=C2\COc3ccc(O)cc3C2=O)cc(OC)c1,77.4%
2,O=C1/C(=C/c2ccc3cccc(Cl)c3n2)SC(=S)N1CCc1ccc(O)cc1,73.8%
3,CCOC(=O)c1c(C)c(C(=O)OCC)n(C)c1C,92.6%
4,COc1ccc(C2CC(c3ccc(OC)c(OC)c3)=NN2C(=O)c2cc(OC)c(OC)c(OC)c2)cc1 (stereo not given),-14% (active)
5,N#CCNc1ccccc1N,91.8%
6,O=c1cc(-c2cccnc2)oc2c1ccc1ccccc12,66.5%
7,COc1cccc2c1C(=O)c1c(O)c3c(c(O)c1C2=O)C[C@@](O)(/C(C)=N/NC(=O)c1cccc([N+](=O)[O-])c1)C[C@@H]3OC1CC(N)C(O)C(C)O1 (stereo not given in full),-12.3% (active)
8,Cc1cc(=O)n2n1-c1ccc(Cl)cc1NC(=O)C2,117%
9,COc1ccc(CCN2CCCN3C2=Nc2ccccc2S3(=O)=O)cc1,39.5%
10,CC(c1ccccn1)C(C)(O)C(C)c1ccccn1 (stereo not given),104%
11,CCC(O)C(C)(C)C (stereo not given),95.8%
12,CC1SC(c2c(Cl)cccc2Cl)N(NC(=O)c2[nH]c3ccc(F)cc3c2-c2ccccc2)C1=O (stereo not given),-8.04% (active)
13,CC(C)(C)c1ccc(C(O)CCCN2CCC(C(O)(c3ccccc3)c3ccccc3)CC2)cc1 (stereo not given),-45.3% (active)
14,CC(C)[O-].CC(C)[O-].CN(CCN(C)Cc1cc(F)cc(F)c1[O-])Cc1cc(F)cc(F)c1[O-].[Ti+4],-16% (active)
15,O=[P@@]1(c2ccccc2)O[C@H](COCc2ccccc2)[C@@H](OCc2ccccc2)[C@H](OCc2ccccc2)[C@H]1NCc1ccccc1,49.9%
16,COc1ccc(-n2nnc(C(=O)O)c2-c2cc(OC)c(OC)c(OC)c2)cc1,102%
17,Cc1nc(N)[nH]c(=O)c1C,183%
18,CCCCSc1cc(C)nc(N)n1,92.3%
19,O=C(CCc1nnc(Cn2cncn2)o1)c1nc2ccccc2[nH]1,127%
20,COc1ccc(COC(C)=O)cc1,105%

row,SMILES,growth
1,Clc1cccc(Cc2cn3cc(-c4ccccc4)nc3s2)c1,76.8%
2,CCC1=C(c2ccc(OC)cc2)C(C)Oc2cc(OC(C)=O)ccc21 (stereo not given),83.5%
3,CCCCCCC/C(=N\N=C(N)N)c1ccc(O)cc1,57.3%
4,Cc1ccc(C=C2C(Cl)=C(Cl)C(Cl)=C2Cl)cc1,-9.6% (active)
5,C=C1CC[C@@H]2[C@](C)(COC(C)=O)[C@H](OC(C)=O)CC[C@@]2(C)[C@@H]1CC(Nc1ccc(S(=O)(=O)Nc2cc(C)on2)cc1)C1=CCOC1=O (stereo not given in full),89.5%
6,CCN1C[C@@H](C)n2c(c(O)c3c(=O)n(Cc4ccc(F)c(Cl)c4)nc(C(=O)NC)c32)C1=O,16.7%
7,O=C1N(C2CCCCC2)C(=O)N1C1CCCCC1,-2.96% (active)
8,Clc1nc(Cl)c2ncn(-c3ccccc3)c2n1,12.4%
9,N=c1ccn2c(n1)O[C@@H]1[C@@H](O)[C@H](CO)O[C@@H]12,99%
10,CCSc1nnc2n(Cc3ccccc3)c(=O)c3c(C)c(C(N)=O)sc3n12,101%
11,COc1ccc(-c2cnnn2-c2cc(OC)c3c(c2)OCO3)cc1,5.54% (active)
12,CCCCCCC(C)(O)c1ccccc1 (stereo not given),117%
13,Cn1c(N)c(N=O)c(=O)[nH]c1=O,99.8%
14,Fc1ccc(-c2nc(Nc3ccc(-c4nc5ccccc5[nH]4)cc3)nc(N3CCOCC3)n2)cc1,-40.3% (active)
15,COc1cc(C2CC(=O)Nc3c2cc(Br)c2ccccc32)cc(Br)c1OC (stereo not given),39.6%
16,Cn1[nH]cc(/C=N/C(N)=O)c1=O,109%
17,COc1cc2c(c(OC)c1OC)CCc1cnoc1-2,106%
18,CCOC(=O)C(C(C)=O)c1nc2sc3cc(Cl)ccc3n2c(=N)c1C#N (stereo not given),28.8%
19,COc1cc(OC)c2sc(-c3ccc(-n4cncc4-c4ccc(N)cc4)cc3)nc2c1,103%
20,O=C(OCCBr)c1ccc(Cl)c([N+](=O)[O-])c1,-29.9% (active)
